BoNT F protease = blocks Botulinum neurotoxin F light chain protease; Multiplex microsphere protease cleavage assay, flow cytometry; inhibition, % at 10 µM; 0.22% of 360,000 active; in the data active means inhibition above about 35%, passing the limit was not always enough; inconclusive means no clear call, values can overlap the other calls; further: plate controls were buffer without enzyme for full effect and enzyme alone for no effect
Bead autofluor = counter-screen for toxin protease inhibitors: compound fluorescence; fluorescence intensity (concentration not given with the values); 3.1% of 360,000 active; compound autofluorescence counterscreen, microsphere flow cytometry; hits give high values; in the data active means fluorescence intensity above about 16000; inconclusive means no clear call, values can overlap the other calls
BoNT-A LC inh2 = blocks Botulinum neurotoxin A light chain protease; AID 588499; multiplex microsphere protease substrate cleavage, flow cytometry; 0.17% of 360,000 active; inhibition, % at 10 µM; further: plate controls were buffer without enzyme for full effect and enzyme alone for no effect
Anthrax LF inh2 = anthrax lethal factor protease inhibition. 0.12% of 360,000 active. P15917. multiplex microsphere protease cleavage assay, LF. inhibition, % at 10 µM; further: plate controls were buffer without enzyme for full effect and enzyme alone for no effect
Target sequence (P15917 whole entry, looked up): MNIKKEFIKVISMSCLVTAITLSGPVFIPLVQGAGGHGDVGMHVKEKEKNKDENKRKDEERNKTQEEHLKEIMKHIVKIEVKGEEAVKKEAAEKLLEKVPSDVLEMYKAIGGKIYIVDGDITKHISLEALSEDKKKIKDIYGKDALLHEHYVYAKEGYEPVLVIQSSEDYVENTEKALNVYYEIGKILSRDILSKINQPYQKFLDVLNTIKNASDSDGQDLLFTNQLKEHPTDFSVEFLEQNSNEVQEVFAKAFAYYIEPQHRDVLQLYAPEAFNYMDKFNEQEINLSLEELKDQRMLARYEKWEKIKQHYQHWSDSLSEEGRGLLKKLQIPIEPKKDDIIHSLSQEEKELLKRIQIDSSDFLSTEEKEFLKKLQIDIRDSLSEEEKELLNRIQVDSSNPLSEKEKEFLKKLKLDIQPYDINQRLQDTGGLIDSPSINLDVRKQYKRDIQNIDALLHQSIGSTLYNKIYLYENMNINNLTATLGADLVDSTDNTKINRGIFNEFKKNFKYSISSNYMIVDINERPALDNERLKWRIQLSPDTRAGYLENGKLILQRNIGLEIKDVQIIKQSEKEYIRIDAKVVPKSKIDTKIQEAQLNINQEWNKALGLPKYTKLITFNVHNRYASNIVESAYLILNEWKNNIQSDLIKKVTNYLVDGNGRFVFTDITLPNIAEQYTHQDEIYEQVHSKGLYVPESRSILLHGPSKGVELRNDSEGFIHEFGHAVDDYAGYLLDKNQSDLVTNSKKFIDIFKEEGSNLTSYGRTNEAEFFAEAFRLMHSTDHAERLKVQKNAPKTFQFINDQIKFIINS
BoNT-A LC CP1 = blocks botulinum neurotoxin A light chain protease; shares compounds with BoNT F protease; multiplex microsphere protease assay, flow cytometry; inhibition, % at 10 µM; 3% of 720 active; in the data active means inhibition above about 32%
BoNT-F LC CP1 = inhibitors of Botulinum neurotoxin F light chain protease. 720 tested, under 10 active. AID 602140. shares compounds with BoNT F protease. multiplex microsphere protease cleavage assay, flow cytometry. inhibition, % at 10 µM; call rule not given here
Anthrax LF CP1 = Bacillus anthracis lethal factor protease inhibition; shares compounds with BoNT F protease; multiplex microsphere protease cleavage assay, LF; inhibition, % at 10 µM; 720 tested, under 10 active; AID 602142; call rule not given here
* hit, by the source's call; ? = inconclusive; . = no result shown. Shown are actives, neighbours in structure and some others; about 3.5% of the full set was active somewhere. Unless noted, no stated cut-off is given here; in the data, active means inhibition above about 30%; inconclusive means no clear call, values can overlap the other calls; inactive means below that.

SMILES	BoNT F protease	Bead autofluor	BoNT-A LC inh2	Anthrax LF inh2	BoNT-A LC CP1	BoNT-F LC CP1	Anthrax LF CP1
CCOC(=O)C1C(C(=O)OCC)C(C)(C)C1N(C)C (stereo unspecified)	0	3594	0	9	.	.	.
O=C(Nc1ccccc1F)N1CCC(NC(=O)C23CC4CC(CC(C4)C2)C3)CC1	7	6132	0	-2	.	.	.
Clc1cccc(OCc2nnc(-c3ccccc3Br)o2)c1	-6	3487	1	3	.	.	.
O=C(COc1ccccc1)N(Cc1nnc(-c2ccccc2Cl)o1)C1CC1	37*	5742	12	0	1	-6	4
CC1(C)CC(NC(=O)c2cccc([N+](=O)[O-])c2)CC(C)(C)N1	1	3713	0	30*	0	-6	-3
CCc1ccc(N2CC(C(=O)Nc3cccnc3)CC2=O)cc1 (stereo unspecified)	-2	5196	0	2	.	.	.
c1ccn(-c2ncnc3sc4c(c23)CCCC4)c1	-6	4521	0	-2	.	.	.
Cc1cc(Nc2cccc(F)c2)nc(N2CCOCC2)n1	42*	3819	-3	-2	0	-1	-4
CCC(=O)N1CCC(C)(C(=O)NCc2cccc(OC)c2)C1 (stereo unspecified)	0	3337	0	-2	.	.	.
O=C1N(c2ccccc2)c2ccccc2C1(O)C(F)(F)F (stereo unspecified)	28	3007	1	36*	0	0	-1
Cc1nnc(SCC(=O)Nc2ccc(N3CCOCC3)cc2)o1	42*	3798	1	0	-1	-2	2
O=C(Nc1ccc(NS(=O)(=O)c2ccccc2)cc1)c1ccc(Cl)cc1	-7	5541	-6	-3	.	.	.
CCn1c(SCc2ccccc2)nnc1C1CCN(S(=O)(=O)c2ccc(OC)cc2)CC1	35*	3835	0	-1	-1	-4	3
COCCNc1nnc(SCC(=O)c2c[nH]c3ccccc23)s1	-19	5036	52*	17	10	-14	13
COc1ccc(C2NC(=O)NC(O)(C(F)(F)F)C2C(=O)c2ccccc2)cc1OC (stereo unspecified)	-8	?	0	2	.	.	.
COc1ccc(NC(=O)C2Cc3c(-c4cccc(NC(C)=O)c4)ccnc3O2)cc1 (stereo unspecified)	2	3628	0	-5	.	.	.
CCc1ccc(C(=O)CN2C(=O)NC3(CCCCCC3)C2=O)cc1	43*	5069	12	11	0	-1	-2
CN(C)c1nc(N)nc(CSc2nnnn2-c2ccc(Cl)cc2)n1	1	3379	0	-3	.	.	.
COC(=O)[C@H](Cc1ccccc1)NC(=O)Cn1cnc(C(=O)Nc2ccc(C)c(C)c2)n1	1	3352	0	0	.	.	.
C=CCn1c(C(CC)CC)nc2ccccc21	36*	4311	-2	-16	0	-2	3
Cc1cc([N+](=O)[O-])nn1Cc1ccccc1F	35*	2525	0	1	0	0	1
COc1cc(NC(=O)c2noc(C)c2[N+](=O)[O-])c(OC)cc1Cl	4	5565	-1	0	.	.	.
COc1cccc(C(=O)NCc2ccc3[nH]c(C)cc3c2)c1	-108	2008	52*	-84	0	-7	0
CCC(=O)c1ccc(OC(=O)C2CCN(C3=NS(=O)(=O)c4ccccc43)CC2)cc1	2	3042	0	7	.	.	.
COc1cc(Cl)c(C)cc1NC(=O)CSc1ccccc1	-10	1968	-1	-3	.	.	.
SMILES	BoNT F protease	Bead autofluor	BoNT-A LC inh2	Anthrax LF inh2	BoNT-A LC CP1	BoNT-F LC CP1	Anthrax LF CP1
Cn1c2ccccc2c(=O)c2c(=O)n(-c3ccccc3)c(-c3ccc(C(C)(C)C)cc3)nc21	?	4082	4	36*	-2	0	2
Cc1nc(-c2ccccc2)sc1-c1n[nH]c(=S)n1C	54*	?	30*	24	0	-4	-3
CN(C)c1nc(Nc2ccc(F)cc2)nc(Oc2ccc(F)cc2)n1	-254	1636	57*	-90	-1	-4	-1
CCCc1cc(=O)[nH]c(SCc2ccccc2)n1	-4	2965	0	3	.	.	.
C=CCN1C(=O)/C(=C/c2ccccc2)S/C1=N/c1nccs1	-6	6979	0	-2	.	.	.
Cc1cc(C)c(S(=O)(=O)NCCCn2ccnc2)c(C)c1	0	2119	0	-1	.	.	.
COc1ccc(C(=O)NCc2ccc3[nH]c(C)cc3c2)cc1OC	-45	3032	65*	-4	0	-4	3
CCOC(=O)c1sc2nc(-c3ccco3)c3c(c2c1N)CC(C)(C)OC3	7	10754	33*	20	8	3	5
COc1ccc(C(=O)O/N=C(\N)Cc2ccc(Cl)cc2)cc1OC	-4	3250	0	7	.	.	.
Cc1c(NC(=O)/C(=C/c2cccs2)NC(=O)c2ccccc2)c(=O)n(-c2ccccc2)n1C	-2	4356	0	3	.	.	.
CC(C)CCN(C(=O)c1csnn1)C(C(=O)NC1CCCC1)c1ccc(F)cc1 (stereo unspecified)	91*	3226	3	6	-1	-2	-7
COc1ccc(OC)c(Nc2nc(NCCCN(C)C)nc(N)c2[N+](=O)[O-])c1	?	3678	1	31*	1	-5	-3
COc1cccc(C(=O)N(Cc2cc3cc(C)ccc3[nH]c2=O)CC2CCCO2)c1 (stereo unspecified)	?	?	?	-15	.	.	.
CC(=O)Nc1ccc(NS(=O)(=O)c2cc(-c3n[nH]c(=O)c4ccccc34)ccc2C)cc1	41*	4333	5	-5	-1	-5	-5
COc1ccc(-n2ncc3c(=O)n(CC(C)=O)cnc32)cc1	?	2086	61*	8	0	-6	0
Cc1ccc(CNC(=O)c2ccc(S(=O)(=O)N3CCCCCC3)cc2)cc1	1	3339	0	3	.	.	.
COC(=O)C1CCN(C(=O)c2cc(S(=O)(=O)N3CCCCC3)ccc2Cl)CC1	-5	6537	-2	8	.	.	.
O=C(NCc1ccccc1)C(c1ccc(F)cc1)N(Cc1ccc2c(c1)OCO2)C(=O)Cn1nnc(-c2cccs2)n1 (stereo unspecified)	51*	3945	3	3	-1	-9	0
Cc1ccc(-n2cc3c(-c4cccc(Br)c4)nnc(C)c3n2)cc1	63*	38801*	?	?	5	28	0
COc1cc(S(=O)(=O)N(Cc2cccs2)CC2CCCO2)ccc1-n1cnnn1 (stereo unspecified)	41*	5631	?	1	0	-3	0
CCC1OC(C)Cc2[nH][nH]c(=O)c21 (stereo unspecified)	8	5305	1	-1	.	.	.
Cc1ccc2c(n1)sc1c(-c3ccc(Br)cc3)c(C#N)c(N)nc12	16	?	44*	30	11	2	5
Cn1c(NCc2ccccc2)nc2c1c(=O)n(Cc1ccccc1)c(=O)n2C	-2	10138	0	1	.	.	.
Cc1cccc(NS(=O)(=O)c2cc(OCC(N)=O)c(C)cc2Cl)c1	-2	3361	-1	1	.	.	.
COc1cc(OC)cc(C(=O)NCc2ccc3[nH]c(C)cc3c2)c1	-60	2898	48*	-22	-1	-6	-3
CC(C)(C)n1ncc2c(=O)n(Cc3ccc(Cl)cc3Cl)cnc21	2	2480	0	2	.	.	.
Nc1nc(SCc2cccnc2)c2ncn(C3OC(CO)C(O)C3O)c2n1 (stereo unspecified)	-8	3928	0	2	.	.	.

Bioassay records as filed in PubChem BioAssay.
